Compound activity: PubChem BioAssay, National Center for Advancing Translational Sciences (NCATS)
The list is not random: actives were taken first. Their share in the collection is about 1.7%.
Anesthetic bind: candidate novel general anesthetic via apoferritin binding; P02791; Potency, µM (top dose mostly 77.5 µM), without a hit: top-dose activity change, negative = displacement, actives largely listed as inhibitors; apoferritin/1-aminoanthracene competitive binding, fluorescence; 0.074% of 350,000 active; further: potency means the concentration at half of the fitted maximal effect; on the % scale 0 is the no-effect control and ±100 the full control effect; nearly all actives have a fitted effect of over 20% in size
Target sequence (P02791 2-175 limits assumed): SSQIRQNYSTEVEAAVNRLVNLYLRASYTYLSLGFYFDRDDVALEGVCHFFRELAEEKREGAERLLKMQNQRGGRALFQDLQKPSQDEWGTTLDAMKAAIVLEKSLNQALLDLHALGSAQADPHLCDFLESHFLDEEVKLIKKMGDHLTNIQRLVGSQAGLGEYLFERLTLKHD
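Horse-spleen apoferritin (10 uM) in 50% saturated 1-aminoanthracene in PBS was incubated 10 min at room temperature with compound. Fluorescence (ex 380, em 535 nm) was normalized to free and bound 1-AMA, with concentration-response fitted by a four-parameter Hill equation.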
TrxR1 substrate: substrates of rat thioredoxin reductase 1; O89049; purified TrxR1 substrate turnover, NADPH consumption readout; Potency, µM (doses to about 114 µM), for inactives: top-dose activity change, negative = substrate turnover; 0.01% of 390,000 active; AID 588456; further: potency means the concentration at half of the fitted maximal effect; on the % scale 0 is the no-effect control and ±100 the full control effect; nearly all actives have a fitted effect of over 50% in size
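Rat TrxR1, dispensed at 90 nM, was prereduced with 400 uM NADPH (final) for 5 min at ~22 deg C, then incubated with compound 15 min before 400 uM selenite. A first-read NADPH fluorescence drop versus no-compound background flagged substrates.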
rTrxR1 inhibitor: rat TrxR1 inhibition; recombinant rTrxR1, NADPH fluorescence consumption, selenite substrate; O89049; 1% of 390,000 active; Potency, µM (top dose mostly 114 µM), for inactives: at the highest dose activity change, negative = inhibition, actives largely listed as inhibitors; further: potency means the concentration at half of the fitted maximal effect; on the % scale 0 is the no-effect control and ±100 the full control effect; nearly all actives have a fitted effect of over 65% in size
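Rat TrxR1 (90 nM in the dispensed reagent) was pre-reduced with 400 uM NADPH for 5 min at room temperature, then incubated with compound for 15 min. After 400 uM selenite was added, NADPH fluorescence (Ex 340/Em 450 nm) was followed for 8 min.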
ALOX12 inh: inhibitors of human 12S-lipoxygenase ALOX12; P18054; purified 12hLO, xylenol orange hydroperoxide absorbance; Potency, µM (highest dose often 108 µM), inactives show at the top dose activity change, negative = inhibition, most hits filed as inhibitors; 1.1% of 580,000 active; AID 1671190; further: potency means the concentration at half of the fitted maximal effect; on the % scale 0 is the no-effect control and ±100 the full control effect
Target sequence (P18054 whole entry, looked up): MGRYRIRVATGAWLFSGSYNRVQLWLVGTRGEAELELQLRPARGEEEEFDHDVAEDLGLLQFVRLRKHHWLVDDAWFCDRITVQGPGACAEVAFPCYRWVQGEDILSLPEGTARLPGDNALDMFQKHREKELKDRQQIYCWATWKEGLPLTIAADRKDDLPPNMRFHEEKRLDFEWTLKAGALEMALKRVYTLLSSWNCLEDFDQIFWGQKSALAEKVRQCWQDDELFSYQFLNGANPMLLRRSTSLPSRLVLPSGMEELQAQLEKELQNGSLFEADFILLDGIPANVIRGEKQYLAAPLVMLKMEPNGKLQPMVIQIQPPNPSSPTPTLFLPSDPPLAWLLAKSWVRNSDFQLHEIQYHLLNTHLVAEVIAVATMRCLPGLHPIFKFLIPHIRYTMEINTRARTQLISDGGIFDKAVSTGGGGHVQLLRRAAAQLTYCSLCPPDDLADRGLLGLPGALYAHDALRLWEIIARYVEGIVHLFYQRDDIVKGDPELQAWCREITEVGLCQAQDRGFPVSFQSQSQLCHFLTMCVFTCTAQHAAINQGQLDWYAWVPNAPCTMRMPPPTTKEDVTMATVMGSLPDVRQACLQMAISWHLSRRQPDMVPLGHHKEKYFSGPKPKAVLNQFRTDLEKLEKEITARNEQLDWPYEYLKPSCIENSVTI
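Purified human 12hLO (150 nM final) in 25 mM Hepes, 0.01% Triton X-100, pH 7.0 was preincubated 15 min at room temperature with compound. Then 40 uM arachidonic acid was added, 30 min. Hydroperoxide was read by Fe-XO absorbance ratio 573/405 nm.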
IDH1 R132H inh: human IDH1 R132H inhibition; Potency, µM (highest dose often 76.6 µM), inactives show top-dose activity change, negative = inhibition, usual class: inhibitors; IDH1-R132H enzyme, NADPH consumption, diaphorase/resazurin fluorescence; 0.093% of 390,000 active; further: potency means the concentration at half of the fitted maximal effect; on the % scale 0 is the no-effect control and ±100 the full control effect; nearly all actives have a fitted effect of over 65% in size
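IDH1-R132H (0.5 ug/mL dispensed) in pH 7.5 Tris buffer was preincubated 30 min with compound, then given a substrate mix of 0.016 mM NADPH and 2 mM alpha-KG for 80 min at room temperature; remaining NADPH was read by diaphorase/resazurin fluorescence.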
GRP78 ERSR act: inducers of ER stress response in human glioma cells. AID 602332. Potency, µM, for inactives: top-dose activation, actives largely listed as activators. U87-MG GRP78 promoter luciferase reporter, 16 h. 0.02% of 420,000 active; further: potency means the concentration at half of the fitted maximal effect; series mostly up to about 76 µM; % of control where 0% means no effect; nearly all actives have a fitted effect of over 35% in size
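Stably transfected U87-MG human glioma cells carrying a GRP78-based luminescent sensor were seeded at 1000 cells/well, pin-dosed with compounds and incubated 16 h. Luciferase reagent was then added, and end-point luminescence was read after 10 min at room temperature.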
Resorufin autofl: autofluorescence interference, mutant IDH1 hit counter-screen | inhibition of signal, % at 51.2 µM | Resorufin detection reagent fluorescence interference, cell-free | shares compounds with IDH1 R132H inh | 750 tested, under 10 active;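 further: 0% = wells with normal resorufin and full inhibition = wells lacking resorufin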
WT IDH1 inh: inhibits human wild-type IDH1, mutant selectivity check; shares compounds with IDH1 R132H inh; WT IDH1 enzyme, NADPH diaphorase/resazurin fluorescence; Potency, µM (top dose mostly 115 µM), for the others: at the top dose activity change, negative = inhibition, hits mostly inhibitors; 9% of 750 active; AID 623995;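 further: potency means the concentration at half of the fitted maximal effect; 0% = full WT IDH1 enzyme control and full inhibition = no enzyme wells; nearly all actives have a fitted effect of over 55% in size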
IDH1 R132H conf: inhibits human mutant IDH1 enzyme in cherrypick confirmation | shares compounds with IDH1 R132H inh | IDH1 R132H enzyme, NADPH diaphorase/resazurin fluorescence | Potency, µM (doses to about 76.6 µM), inactives show at the highest dose activity change, negative = inhibition, hits mostly inhibitors | 83% of 750 active | AID 624002; further: potency means the concentration at half of the fitted maximal effect; nearly all actives have a fitted effect of over 50% in size
* = called active by the depositor; ? = inconclusive; / = no result given; [ ] = dose if it differs, or a comment. The call rests on the fitted dose curve; in most records, active means well fitted curve in the direction sought with a large enough effect; inconclusive means small, poorly fitted or top-dose-only effect, or another doubt; inactive means no such curve, though single readings can be large; an effect the other way counts as inactive or inconclusive.

SMILES	Anesthetic bind	TrxR1 substrate	rTrxR1 inhibitor	ALOX12 inh	IDH1 R132H inh	GRP78 ERSR act	Resorufin autofl	WT IDH1 inh	IDH1 R132H conf
Cc1cc(NC(=O)CCC(=O)N(c2cccnc2)C(C(=O)NC2CCCC2)c2ccccc2)no1 (centres undefined)	-13.8%	-5.5%	-2.3%	42.5%	?	-5.4%	2.6	7.2%	?
COc1ccc(C2c3c(-c4ccccc4)n[nH]c3C(=O)N2c2ccc(C(=O)O)cc2)c(OC)c1 (centres undefined)	-11.3%	-1.0%	8.2%	-13.6%	39.8µM*	-1.8%	6.4	?	28.2µM*
O=c1[nH]c(/C=C/c2cccc([N+](=O)[O-])c2)c([N+](=O)[O-])c(=O)[nH]1	-4.4%	5.2%[57.1 µM]	-51.0%	-4.7%	44.7µM*	-3.5%	3.9	-16.1%	31.6µM*
COc1cc2c(-c3ccccc3Cl)nc3c(c(C)nn3-c3ccccc3)c2cc1OC	343.9%	29.6%	13.1%	-10.8%	?	-5.5%	-1.8	0.4%	5.01µM*
COC(=O)C1CCN(Cc2ccc3c(c2)CN(C(=O)c2cc4cc(F)ccc4[nH]2)CCO3)CC1	/	/	/	?	/	-1.3%	/	/	/
Cc1nc(COc2ccccc2C(=O)N2CCc3ccccc32)no1	/	/	/	36.2%	/	/	/	/	/
O=C(NC1CCCCC1)C(c1ccco1)N(Cc1cccs1)C(=O)Cn1nnc2ccccc21 (centres undefined)	-23.1%	13.0%	36.4%	-4.8%	?	1.1%	-3.0	-2.2%	11.2µM*
CCOCc1cc(CN2CCN(c3ccccc3OC)CC2)c(O)c2ncccc12	-6.1%	3.5%	-11.6%	?	/	/	/	/	/
CN(C)C(=O)C(c1ccccc1)N(C)Cc1ccc2c(c1)OCO2 (centres undefined)	/	/	/	20.9%	/	/	/	/	/
Cc1ccc(C(C(=O)NC2CCCCC2)N(Cc2ccccc2)C(=O)Cc2c[nH]c3ccccc23)o1 (centres undefined)	0.9%	-7.1%	-3.9%	-11.0%	?	-1.6%	-6.0	8.6%	?
CC1CCCN(C(=O)/C(=C/c2ccco2)NC(=O)c2ccccc2)C1 (centres undefined)	-0.1%	-2.6%	?	?	3.9%	-0.8%	/	/	/
N#Cc1c(-c2ccccc2)cc(C2CC2)nc1N	-13.3%	12.3%	-26.7%	6.5%	-6.5%	5.5%	/	/	/
O=C1C=C(NCCc2ccc(Cl)cc2)C2(CCCCC2)O1	/	/	/	-37.5%	/	/	/	/	/
O=C1NC2(CCN(S(=O)(=O)c3cccc(C(F)(F)F)c3)C2)N=C1c1ccccn1 (centres undefined)	/	/	/	77.8%	/	/	/	/	/
CN(C1=C(N2CCCCC2)C(=O)c2ccccc2C1=O)c1ccccc1	?	2.4%	?	-0.5%	?	-0.4%	-2.6	2.0%	?
CCC(C)(C)NC(=O)C(c1ccccc1)N(Cc1cccs1)C(=O)Cn1nnc2ccccc21 (centres undefined)	/	5.1%	23.1%	137.5%	?	-4.8%	5.2	4.3%	15.8µM*
CC(C)OCCCN1C(=O)c2[nH]nc(-c3ccccc3O)c2C1c1ccc(OCc2ccccc2)cc1 (centres undefined)	0.8%	-1.7%	18.4%	-9.5%	-5.2%	11.2%	/	/	/
COc1ccccc1N(C(=O)c1snc(C(N)=O)c1N)C(C(=O)NCc1ccccc1)c1ccc(O)cc1 (centres undefined)	3.0%	31.5%	35.0%	?	58.5µM*	-7.0%	6.2	-1.5%	22.4µM*
COc1cccc(Cn2c(=O)n(-c3cccc(Cl)c3C)c(=O)c3c4c(sc32)CN(C(C)=O)CC4)c1	-8.0%	3.7%[57.1 µM]	15.5%[57.1 µM]	?	35.5µM*	-4.2%	0.7	20µM*	25.1µM*
COc1ccc(-c2cnc3n[nH]c(-c4ccc(F)cc4C)c3n2)cn1	/	/	/	-2.5%[176 µM]	/	/	/	/	/
Cc1ccc(-n2c(O)c(C=Nc3ccccc3-c3n[nH]c(=S)[nH]c3=O)c3ccccc3c2=O)c(C)c1	-17.8%	-7.0%	?	15.8µM*	?	-0.2%	-4.6	79.4µM*	35.5µM*
CCOC(=O)c1ccc(N2C(=O)c3n[nH]c(-c4ccco4)c3C2c2ccc(OC)cc2OC)cc1 (centres undefined)	-19.7%	-9.3%	-2.7%	?	?	-0.2%	1.3	-0.6%	?
O=c1[nH][nH]c2c([N+](=O)[O-])ccc(F)c12	/	/	/	-25.4%	/	/	/	/	/
O=C(c1ccc(F)c(F)c1)N1CCC2(CC1)N(c1ccccc1)C(=O)CS2(=O)=O	/	/	/	21.7%	/	/	/	/	/
O=C(NC1CCCCC1)C(c1ccc(Cl)cc1)N(C(=O)c1cnccn1)c1ccc2c(c1)OCO2 (centres undefined)	-1.9%	5.7%	17.5%	-18.5%	?	-1.0%	-7.2	-10.6%	?
Cc1ccc(C(=O)CC(=O)c2ccccc2)cc1	-15.8%	-4.2%	15.6%	2.9%	-1.2%	5.3%	/	/	/
O=C(NC1CCCCC1)C(c1ccccc1)N(Cc1ccco1)C(=O)Cn1cnc2ccccc21 (centres undefined)	-7.0%	-0.2%	0.5%[57.1 µM]	0.0%	11.7µM*	1.9%	-1.8	-8.1%	6.31µM*
CN(C)CCCn1ccc2c(cnc3c(-c4ccc(Cl)cc4)cnn32)c1=O	/	/	/	-19.9%	/	/	/	/	/
Cc1cccc(N(C(=O)CCC(=O)Nc2cc(C)on2)C(C(=O)NC2CCCC2)c2ccccc2)c1 (centres undefined)	-6.0%	12.5%[0.0914 µM]	15.5%[57.1 µM]	-11.4%	44.7µM*	-2.6%	3.2	2.8%	20µM*
